Screening data from PubChem.
PNC assembly inh – High Content Assay for Compounds that inhibit the Assembly of the Perinucleolar Compartment; PC3M PTB-GFP, PNC prevalence imaging, 16 h; active compounds read low; activity change (PNC), negative = inhibition, % at 10 µM; 140,000 compounds, 3.1% hits; AID 2417, 2010;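 active = readout at or below -70, meaning at least 70% loss of cells showing the perinucleolar compartment, a nuclear body marking cancer cells; inconclusive = readout between -30 and a set limit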;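 note: plate controls were DMSO wells for no effect and camptothecin positive control wells for full effect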
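Read-out is percentage of cells bearing a perinucleolar compartment, from automated 20x imaging of fixed, Hoechst-stained PC3M PTB-GFP cells. Cells were seeded 4 h, then exposed 16 h to compound (23 nl of library stock) in duplicate plates.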
HTT cytoprotect – qHTS Multiplex Assay to Identify Dual Action Probes in a Cell Model of Huntington: Cytoprotection (ATP). Potency, µM (top dose mostly 56.4 µM), for inactives: cytoprotection (ATP increase), usual class: activators. 230,000 compounds, 0.14% hits. PC12 HTT-Q103 induced, cytoprotection, ATP luminescence, 40 h; note: potency is the fitted concentration of half-maximal effect; % of control where 0% means no effect; nearly all actives have a fitted effect of over 45% in size
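Rat PC12, Q103 Htt exon1-GFP fusion, ecdysone promoter; tebufenozide inducer 100 nM final; compound titration; qHTS, 1500 cells/well; ATPlite luminescent read.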
HTT aggregate – qHTS Multiplex Assay to Identify Dual Action Probes in a Cell Model of Huntington: Aggregate Formation (GFP) | PC12 HttQ103-GFP aggregates, Acumen cytometry, 40 h | Potency, µM (doses to about 46.1 µM), inactives show top-dose activity change, negative = inhibition, hits mostly inhibitors | 220,000 compounds, 1.1% hits | AID 1688, 2009; note: potency is the fitted concentration of half-maximal effect; % is set by controls: 0 for no effect and ±100 for the full control effect; nearly all actives have a fitted effect of over 60% in size
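Huntingtin Q103 exon 1–GFP aggregates in induced PC12 cells (100 nM tebufenozide) were quantified by cytometry from lysates, with compounds dosed in titration.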
* marks the source's active call; other numbers are inactive results; ? = inconclusive; . = not tested or not shown; [ ] = another dose, or the depositor's remark. Many of the other results were omitted from the sample, so hits are more common in it than they were. Unless noted, calls come from the whole dose curve; as a rule, active = well fitted curve in the direction sought with a large enough effect; inconclusive = small, poorly fitted or top-dose-only effect, or another doubt; inactive = no such curve, though single readings can be large; an effect the other way counts as inactive or inconclusive.

SMILES | PNC assembly inh | HTT cytoprotect | HTT aggregate
Cc1ccc(C)n1-c1sc2c(c1C#N)CCCC2 | -100.0* | 19.7%[10 µM] | ?
O=C(COc1ncnc2sccc12)Nc1ccc2c(c1)OCCO2 | -112.5* | 7.6% | 6.1%
Cn1c[n+](C)cc1-c1ccc(/C(N)=N/O)cc1 | -80.3* | -6.0%[10 µM] | 4.2%
CCOc1cc(CNc2ccc(N(C)C)cc2)cc(Br)c1OCC(=O)NC(C)(C)C | ? | 14.9%[10 µM] | -18.8%
COc1ccc(C(=O)NNC(=S)NC(=O)c2ccco2)cc1 | -17.4 | -45.8% | 20µM*
O=C(Nc1nnc(SCC(=O)N2CCOCC2)s1)c1ccccc1 | -89.3* | . | ?
CN(C)S(=O)(=O)c1ccc(C(=O)OCC(=O)Nc2ccccc2OC(F)F)cc1 | 27.1 | -6.5% | -9.4%
N=C(N)SCc1ccccn1 | -91.0* | . | -1.9%
CSCc1nnc(NC(=O)c2ccc(S(=O)(=O)N(CC(C)C)CC(C)C)cc2)o1 | 30.9 | -60.1% | 10µM*
CCOc1ccc(C(=O)NCc2ccccn2)cc1 | 5.2 | -25.8% | 1.1%
N#CC1=C2SCC(O)(c3ccccc3)N2C(=O)CC1c1ccccc1F (centres undefined) | 0.4 | -80.2% | -14.6%[9.22 µM]
CCn1c(SCC(=O)NCC2CCCO2)nc2c(c1=O)SC(C)C2 (centres undefined) | 10.6 | -4.2%[10 µM] | 14.8%
CCOc1ccccc1OCCCC(=O)N(C)CC(=O)Nc1cc(C)ccc1C | . | -31.7% | 4.9%
Cc1ccc(NC(=O)CCCC(=O)O)c(Br)c1 | -27.5 | 16.1% | -10.3%
COc1ccccc1C(=O)NCC(=O)OC(C)C(=O)NC(=O)NC1CCCCC1 (centres undefined) | ? | 5.9% | 9.2%
CCOc1ccccc1N1CCN(C(=O)CCCN2C(=O)c3cccc4cccc(c34)C2=O)CC1 | ? | -16.3%[10 µM] | 20µM*
COc1cccc(-c2cc(C(=O)N3C(C)CCCC3C)no2)c1 (centres undefined) | -90.6* | 4.6%[10 µM] | ?
Cc1cc([N+](=O)[O-])ccc1NC(=O)/C=C/c1cccs1 | -112.5* | -2.8%[10 µM] | 3.9%
COc1ccc(N2CCN(C(=O)CCS(=O)(=O)c3cccc4nsnc34)CC2)cc1 | -84.6* | -2.0%[10 µM] | 5.9%
N#CCc1ccc(NS(=O)(=O)c2cccs2)cc1 | 26.5 | -7.9% | -2.9%
COc1ccc(/C=N/n2c(-c3ccco3)nc3ccccc3c2=O)cc1 | -100.0* | 6.5%[10 µM] | -4.2%
Cc1sc(Cc2nc(O)cs2)nc1-c1ccccc1 | . | -37.2% | -15.6%
Cc1ccc(Cn2nnnc2CN2CCC(NC(=O)c3ccccc3F)CC2)cc1 | -17.0 | -27.2% | 9.5%
NC(=O)N/N=C\c1cc(Br)ccc1O | 7.0 | 11.2%[10 µM] | 0.6%
Cc1c(NS(=O)(=O)c2ccc3c(c2)c(=O)n(C)c(=O)n3C)c(=O)n(-c2ccccc2)n1C | 13.8 | 7.9% | 8.5%[9.22 µM]
SMILES | PNC assembly inh | HTT cytoprotect | HTT aggregate
Cc1cccc(Cn2c(SCCN3CCOCC3)nc3c2c(=O)n(C)c(=O)n3C)c1 | -1.2 | -14.1% | 8.3%
O=C1C=C(NCCO)C(=O)c2cnccc21 | . | -99.0% | .
COc1ccc(OC)c(/C=C/C(=O)OCC(=O)Nc2cccc(Oc3ccccc3)c2)c1 | ? | -4.9%[10 µM] | -10.8%
c1ccc(OCCN2C3=NCCN3c3ccccc32)cc1 | -89.5* | 3.3% | -12.1%
COc1ccc(CC(=O)c2ccc(OC)c(OC)c2)cc1 | -12.7 | . | 14.4%
O=C(CSc1nnc(CNC(=O)c2c(F)cccc2Cl)o1)Nc1ccc2c(c1)OCO2 | . | -50.5% | -4.4%
COc1ccc(C)cc1NC(=O)Cn1cnc2sc(C)c(S(=O)(=O)N3CCOCC3)c2c1=O | -100.0* | -3.8%[10 µM] | 12.3%
CCn1c(SCC(=O)N2CCC(C(N)=O)(N3CCCCC3)CC2)nnc1-c1ccccc1 | ? | -6.8%[1.9 µM] | -18.1%
C=CCOn1c(C)c(C(C)=O)c2c3nonc3ccc21 | -14.9 | 7.8%[1.9 µM] | 11.2µM*
O=C(CSc1nc2ccccc2c(=O)n1Cc1ccc(Cl)cc1)NCc1cccs1 | -1.6 | -0.1%[10 µM] | -4.1%
COc1nc2ccccc2c(=O)n1OCC(C)C | -81.6* | -5.9% | -20.9%
O=C(O)C1CCCCN1S(=O)(=O)c1ccccc1 (centres undefined) | -12.7 | 6.0% | 12.4%
CC1=C(/C=C/C(C)=C\C=C\C(C)=C\C=C\C=C(C)\C=C\C=C(C)\C=C\C2=C(C)C[C@@H](O)CC2(C)C)C(C)(C)C[C@H](O)C1 | . | 22.3% | 2.0%
Cn1c(=S)c2[nH]c(SCc3cccnc3)nc2n(C)c1=O | . | 2.5%[10 µM] | .
CC(=O)NN1C(=O)c2ccccc2NC1c1ccco1 (centres undefined) | . | 5.6% | 16.2%
Cc1ccc2nc(NC(=O)CN3CCOCC3)sc2c1 | 9.0 | -23.3% | 3.16µM*
Cc1cc(NC(=O)CN2CCN(C/C=C/c3ccccc3)CC2)c([N+](=O)[O-])cc1C | 2.1 | -9.7%[10 µM] | 7.4%
C[n+]1cn(CC(O)COCc2ccccc2)c2ccccc21 (centres undefined) | 34.2 | 0.5% | 1.8%
Cc1ccccc1OCc1nc2ccccc2c(=O)n1NC(=O)c1ccco1 | -100.0* | 31.9%[10 µM] | -12.0%
Cc1ccc(C(=O)NCCSc2snnc2C)cc1 | 34.4 | 25.3%[10 µM] | ?
CCC(C)NS(=O)(=O)c1ccc(NC(=O)Cc2ccc(OC)cc2)cc1 (centres undefined) | . | 4.0%[10 µM] | -1.7%[9.22 µM]
O=C(NC(Cc1c[nH]c2ccccc12)C(=O)O)c1ccc(F)cc1 (centres undefined) | . | 2.5% | 3.9%
O=C(NCc1nnc2c3ccccc3c(-c3ccccc3)nn12)c1ccccc1Cl | 15.0 | 30.3%[0.074 µM] | 3.1%
COc1cccc(-n2c(SCc3ccccn3)nc3c(c2=O)SCC3)c1 | . | -6.5% | 15.0%
CN(CCc1ccccn1)S(=O)(=O)c1ccccc1F | 36.7 | 4.5% | -14.0%
SMILES | PNC assembly inh | HTT cytoprotect | HTT aggregate
COc1cccc(-n2nc(-c3ccnn3-c3ccc(F)cc3)c(=O)n(C)c2=O)c1 | 53.3 | -12.0% | -21.1%
CCCS(=O)(=O)N1CCC(C(=O)NCCCN(CC)c2cccc(C)c2)CC1 | -16.5 | . | 31.6µM*
CCOC(=O)Nc1cc(C)ccc1OC | -7.8 | -6.1% | 14.9%
O=C(CSCCO)Nc1ccc(C2CCCCC2)cc1 | -126.9* | -33.3% | 10.6%
Cc1cccc(NC(=S)NNc2ncc(C(F)(F)F)cc2Cl)c1 | 39.6 | 22.3%[10 µM] | ?
Cc1nc(SCC(=O)Nc2ccc(F)cc2)c(C#N)c(C)c1CC(=O)c1ccc(Br)cc1 | 35.1 | -70.9% | 9.6%
COc1cc(CCCN2C(=O)C(=O)NC[C@@H]2CCCCN)cc(OC)c1OC | . | -3.6%[10 µM] | 9.6%[9.22 µM]
CC(=O)C=NCC(=O)O | . | -8.2%[10 µM] | .
O=C(CSc1nnc(-c2ccncc2)n1Cc1ccco1)Nc1nccs1 | -100.0* | -0.4%[10 µM] | 0.5%
O=S(=O)(c1ccc(Cl)cc1)N1CCCC1c1nc2ccccc2s1 (centres undefined) | 6.0 | -20.6% | -4.5%
Cc1c(C)c2cc(Cl)c(O)c(CN(C)C)c2oc1=O | ? | 6.5% | 4.6%
